# Results reported in PubChem BioAssay AID651814 (National Center for Advancing Translational Sciences (NCATS), 2012).
# About 590 (28%) of roughly 2,100 compounds were called active. Not shown: some 42% with an inconclusive outcome. The call rests on the fitted dose curve; in most records, active means well fitted inhibition curve with a large enough effect; inconclusive means small, poorly fitted or top-dose-only effect; inactive means flat fitted curve, though single readings scatter. The list shows a part of the results.
# Molecular target: DNA dC->dU-editing enzyme APOBEC-3F (Homo sapiens) (UniProt Q8IUX4)
# Assay: qHTS for inhibitors of Vif-A3F interactions: Cherry picks; further: nearly all actives have a fitted effect of over 70% in size;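 on max response: % of control where 0% means no effect; active compounds raise eYFP fluorescence by blocking Vif-driven A3F loss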
# Details: HeLa A3F-eYFP + Vif (tagged APOBEC3F with the HIV-1 protein that degrades it), eYFP fluorescence, 24 h
# Outline: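 Read-out: yellow fluorescence (ex 488 nm, em 500-530 nm) by laser-scanning cytometer after 24 h compound exposure, several concentrations, at 37 deg C. Cells: HeLa line stably co-expressing Vif and C-terminally eYFP-tagged A3F; MG132 served as positive control.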
# Potency means the concentration at half of the fitted maximal effect.
# DNA dC->dU-editing enzyme APOBEC-3F (Homo sapiens), sequence (Q8IUX4 whole entry, looked up): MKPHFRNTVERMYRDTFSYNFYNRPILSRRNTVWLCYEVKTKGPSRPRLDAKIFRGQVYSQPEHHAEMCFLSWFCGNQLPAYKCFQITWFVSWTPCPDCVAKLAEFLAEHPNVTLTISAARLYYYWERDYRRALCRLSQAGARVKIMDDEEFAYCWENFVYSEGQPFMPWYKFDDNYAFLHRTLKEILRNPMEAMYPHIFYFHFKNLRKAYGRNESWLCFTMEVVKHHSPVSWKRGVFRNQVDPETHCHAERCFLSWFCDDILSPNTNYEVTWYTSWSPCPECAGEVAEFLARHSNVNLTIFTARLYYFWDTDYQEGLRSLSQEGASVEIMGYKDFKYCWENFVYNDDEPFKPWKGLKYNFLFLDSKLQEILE
Compound,max response,Potency
O=S(=O)(Nc1cccc2ncccc12)c1cccs1,-3.96% (inactive),
CN(C)c1ccc(/C=C/c2ccnc3c(N)cccc23)cc1,,16.4 µM (active)
C=CCn1cc(/C=C/c2cc[n+](C)cc2)c2ccccc21,,2.23 µM (active)
CCCN1CCc2c(sc(NC(=O)c3ccc(S(=O)(=O)N(C)c4ccccc4)cc3)c2C(N)=O)C1,,20.6 µM (active)
CCCCN(C)CC(O)Cn1cc(/C=C/C(=O)c2cccs2)c2ccccc21 (stereo unspecified),,20.6 µM (active)
C[n+]1cc(C(=O)N2CCCCC2)ccc1/C=C/c1c[nH]c2ccccc12,,14 µM (active)
C#CCSc1nc(-c2cccs2)ccc1C#N,-28.5% (inactive),
CCS(=O)(=O)c1nn2c(N)c(/C=C3/C=CC(=O)C(OC)=C3)c(=O)nc2s1,11% (inactive),
COc1ccc(NC(=O)/C(C#N)=C\C=C\c2ccco2)cc1,-29.2% (inactive),
C=C(C)CNC(=S)N/N=C1\CCCCc2ccccc21,0.867% (inactive),
CCOc1ccc(C2CC(c3c(O)c4ccccc4oc3=O)=NN2c2ccccc2)cc1OC (stereo unspecified),,13 µM (active)
O=C1S/C(=C/c2ccc(N3CCOCC3)o2)C(=O)N1Cc1c(F)cccc1Cl,,2.5 µM (active)
Cc1cc(-c2ccccc2)c2c3c(c(-c4ccccc4)n2n1)c(=O)n(C)c(=O)n3C,-9.86% (inactive),
COc1cc(/C=C(\C#N)c2nc3ccccc3[nH]2)ccc1O,6% (inactive),
Cc1ccc(NC(=O)CSc2ccccc2NC(=O)c2cccc(Cl)c2)cc1Cl,-5.67% (inactive),
CCS(=O)(=O)N1CCc2cc(C(=O)N3CCN(c4cccc(C(F)(F)F)c4)CC3)ccc21,-12.8% (inactive),
COCCCN(C(C)=O)c1nc(-c2ccc(OC)cc2)cs1,-29.1% (inactive),
CCCc1nc2c(C)cc(Br)cn2c1Cc1ccccc1,-22.2% (inactive),
C(=C\c1c[nH]c2ccccc12)/c1ccc2ccccc2n1,,23.1 µM (active)
CCn1c2ccccc2c2cc(NC(=O)c3ccc(=O)oc3)ccc21,-28.9% (inactive),
Cc1ccc(NC(=O)c2ccc(NCc3ccco3)c([N+](=O)[O-])c2)cc1Cl,,16.4 µM (active)
O=C(/C=C/c1cccs1)NCc1ccc2c(c1)OCO2,1.53% (inactive),
COc1cccc2nccc(/C=C/c3ccc(N(C)C)cc3)c12,,20.6 µM (active)

Compound,max response,Potency
CCN1/C(=C/c2cccc[n+]2C)Sc2ccc(OC)cc21,,18.4 µM (active)
Oc1sc(C=Nc2ccc(F)cc2)c2ccccc12,,4.11 µM (active)
Cc1ccc2oc(/N=C(\N)NC(=O)C(C)(C)C)nc2c1,-3.74% (inactive),
NC(=O)CSc1nc2c(sc3ccccc32)c(=O)n1CCCC(=O)NCC1CCCO1 (stereo unspecified),3.7% (inactive),
c1ccc2c(c1)nc(NCC1CCCO1)c1nnnn12 (stereo unspecified),-11.8% (inactive),
N#C/C(=C\c1ccccc1[N+](=O)[O-])C(=O)NCc1ccccc1,-6.74% (inactive),
CSc1nc(N)c(C#N)c(-c2ccccc2Cl)c1C#N,-19.1% (inactive),
CC(=O)Nc1cccc(-c2ccnc3c2CC(C)(C(=O)Nc2cccc(C(C)=O)c2)O3)c1 (stereo unspecified),-22.1% (inactive),
C/C(=N/Nc1ccc([N+](=O)[O-])cc1)c1c[nH]c2ccccc12,,9.2 µM (active)
CCCCN1C(=O)/C(=C2/Sc3ccccc3N2C)S/C1=N\c1ncn[nH]1,,18.4 µM (active)
CN(C)c1ccc(C=Cc2nccc3ccccc23)cc1,,11.2 µM (active)
CCC(=O)Nc1ccccc1-c1nc2ccccc2n(C(C)C(=O)Nc2ccc(OC)cc2)c1=O (stereo unspecified),,11.6 µM (active)
Nc1c(C(=O)Nc2nc3ccccc3s2)sc2nc(-c3cccs3)ccc12,,20.6 µM (active)
CN(C)c1ccc2ccc3cccc4ccc1c2c34,,9.2 µM (active)
Cc1ccc2nc(/C(C#N)=C/c3ccc(-c4cccc(Cl)c4)o3)[nH]c2c1,,4.61 µM (active)
Cc1ccc(/C=N/NC(=O)c2nc3nc(C)cc(C)n3n2)cc1,1.02% (inactive),
O=C1Nc2ccc(Br)cc2C12NNc1ccccc1O2 (stereo unspecified),,14 µM (active)
COc1cc(C(=O)Nc2nnc(Cc3ccccc3)s2)cc(OC)c1OC,-23.2% (inactive),
CN(C)c1ccc(/C=N/NC(=O)c2cc(-c3ccc4c(c3)OCO4)n[nH]2)cc1,,17.7 µM (active)
OCC[n+]1ccc(/C=C/c2c[nH]c3ccccc23)cc1,,8.2 µM (active)
COc1ccc(OC)c(NC(=O)Cn2cnc3onc(-c4ccc(Cl)cc4)c3c2=O)c1,-18% (inactive),
O=S(=O)(Nc1nc2n(n1)C(c1ccccc1)C=C(c1ccc(Cl)cc1)N2)c1ccccc1 (stereo unspecified),-9.71% (inactive),
CC(=O)n1c2ccccc2c2nc3ccccc3nc21,,11.6 µM (active)

Compound,max response,Potency
CCC[N+](C)(C)c1ccc(/C=C/c2ccncc2)cc1,,2.31 µM (active)
CCc1ccc(-c2cc(C(F)(F)F)n3nc(C(=O)Nc4cnn(Cc5ccc(C)cc5)c4)cc3n2)s1,,14.6 µM (active)
O=C(NC(=S)N1CCN(c2ccccn2)CC1)c1ccccc1,0.282% (inactive),
CCn1c(SCC(=O)N/N=C/c2ccc(C)s2)nc2ccccc21,-29.4% (inactive),
COc1cccc(C(=O)c2sc3nc(-c4ccccc4)cc(C(F)(F)F)c3c2N)c1,,1.46 µM (active)
CC1=C(n2nnc3ccccc32)C(c2ccccc2)C(C#N)=C(N)O1 (stereo unspecified),-5.98% (inactive),
N#CC1=C(N)Oc2c(sc3ccccc23)C1c1ccco1 (stereo unspecified),-18.3% (inactive),
CCOc1ccc(N(C)c2ccc(/C=C3/SC(=S)NC3=O)cc2)cc1,,15.8 µM (active)
CCOC(=O)c1ccc(NC(=S)Nc2cccc(C)n2)cc1,-6.7% (inactive),
Cn1cccc1/C=C1\CC(C(C)(C)C)C/C(=C\c2cccn2C)C1=O (stereo unspecified),,4.11 µM (active)
O=C1/C(=C/c2ccc(N3CCCC3)cc2)NC(=S)N1C1CC1,,5.17 µM (active)
Cc1c(C)n(Cc2ccccc2)c2ccc(C(=O)NCc3ccco3)cc12,-24.7% (inactive),
CCN1/C(=C\C=C(C(C)=O)C(C)=O)Sc2ccccc21,,18.4 µM (active)
C/C(=N\Nc1nccnc1Cl)c1ccc(Cl)c(Cl)c1,0.009% (inactive),
CCCCOc1ccc2c(c1)/C(=C(\C(Cl)=C(Cl)Cl)[N+](=O)[O-])N2,-18.3% (inactive),
CC(C)(C)c1ccc(Oc2ccc(NC(=O)c3ccccc3C(=O)O)cn2)cc1,1.93% (inactive),
CCOc1ccc(NC(=O)Cn2c(=O)n(Cc3ccc(C(=O)NCc4ccc(C)cc4)cc3)c(=O)c3ccccc32)cc1,,11.6 µM (active)
COCCN(CCOC)Cc1c(O)ccc2c1O/C(=C\c1ccc(C)o1)C2=O,-17.2% (inactive),
CC1(C)Cc2c(sc3ncnc(NNC(=S)NCc4ccccc4)c23)CO1,-20.8% (inactive),
CCN(CC)c1ccc(NC(=O)CSc2nc(C3CC3)nc3ccccc23)cc1C,-22.1% (inactive),
COc1c(-c2ccc(O)c(O)c2)oc2cc(O)cc(O)c2c1=O,,14 µM (active)
O=C1N/C(=N\N=C\c2ccco2)SC1Cc1ccccc1[N+](=O)[O-] (stereo unspecified),-0.95% (inactive),
COc1cc(/C=C2/SC(=S)N(Cc3ccccc3)C2=O)cc(Cl)c1O,,4.44 µM (active)

Compound,max response,Potency
Cc1ccc2nc3sc(C(=O)N4CCCc5ccccc54)c(N)c3cc2c1,,14 µM (active)
Cc1ccc(CSc2nc(-c3ccc(C(C)(C)C)cc3)nc3cc(=O)[nH]n23)cc1,-0.911% (inactive),
CCCOc1ccc(NC(=O)CC2C(=O)N(c3ccc(OCC)cc3)C(=S)N2C2CC2)cc1 (stereo unspecified),-28% (inactive),
CCOC(=O)c1c(NC(=O)CSc2nc3ccc(OC)cc3[nH]2)sc2c1CC(C)(C)NC2(C)C,-17.3% (inactive),
Cc1onc(-c2c(F)cccc2Cl)c1C(=O)O/N=C(\N)c1ccc([N+](=O)[O-])o1,-3.32% (inactive),
COc1ccc2nc(NC(=S)NC(=O)c3ccco3)sc2c1,-0.262% (inactive),
COc1ccc2o/c(=N/NC(=O)c3cccs3)c(C(N)=O)cc2c1,,3.96 µM (active)
Cn1cccc1/C=C1\SC(=Nc2cccc(O)c2)NC1=O,,15.8 µM (active)
Cc1cc(N(C)C)c(C)cc1/C=C/c1ccnc2ccccc12,,18.4 µM (active)
COc1cccc(C2CC(c3ccccc3)=NN2S(=O)(=O)c2ccc(C)cc2)c1OC (stereo unspecified),-28.4% (inactive),
CN(C)c1ccc(/C=C/c2ccnc3ccccc23)cc1N,-19.7% (inactive),
C=C(NC(=O)C(=C)NC(=O)c1csc(C2=NC3c4csc(n4)C4NC(=O)c5csc(n5)C(C(C)(O)C(C)O)NC(=O)C5CSC(=N5)/C(=C/C)NC(=O)C(C(C)O)NC(=O)c5csc(n5)C3(CC2)NC(=O)C(C)NC(=O)C(=C)NC(=O)C(=C)NC(=O)C(C(C)C)NC2C=Cc3c(C(C)O)cc(nc3C2O)C(=O)OC4C)n1)C(N)=O (stereo unspecified),,12.5 µM (active)
Cc1ccc2[nH]c(C(=O)NN=C3CCCCC3)c(-c3ccccc3)c2c1,0.516% (inactive),
CN(C)c1ccc(/C=C/c2cc(N(C)C)nc3ccccc23)cc1,,9.2 µM (active)
COc1cc(/C=N/Nc2cc(C)nc(NS(=O)(=O)c3ccccc3)n2)ccc1O,2.36% (inactive),
Cc1cc(N/N=C/c2ccc(O)cc2O)nc(-n2nc(C)cc2C)n1,2.91% (inactive),
O=[N+]([O-])c1ccccc1C1Nc2cccc3cccc(c23)N1,1.22% (inactive),
C=CCNC(=S)N/N=C(\C)c1ccc(OC)cc1,-3.87% (inactive),
COc1cc(/C=C2\SC(=S)N(Nc3ncc(C(F)(F)F)cc3Cl)C2=O)ccc1O,,18.4 µM (active)
O=C(N/N=C/c1ccc2c(c1)OCO2)c1ccc2c(c1)OCCO2,-24.9% (inactive),
O=C(NN=Cc1c(O)ccc2ccccc12)c1ccc2c(c1)OCO2,-14.5% (inactive),
CCOC(=O)C1C(=O)C=C(/C=C/c2ccc(N(C)C)cc2)CC1c1ccccc1 (stereo unspecified),,10.3 µM (active)
